Measured values taken from PubChem BioAssay AID624297 (National Center for Advancing Translational Sciences (NCATS), 2012).
“And” between values parts separate entries of the source, which are not always exact repeats. Equal entries are not always repeated. Hit rate of the full screen: of about 340,000 compounds, about 6,200 (1.8%) were called active. A call without a number means that no potency is given here. Roughly 10% stayed inconclusive and do not appear here. Calls follow the shape of the dose curve; as a rule, active = well fitted activation curve with a large enough effect; inconclusive = small, poorly fitted or top-dose-only effect; inactive = no such curve, though single readings can be large or run the other way. The full list was thinned out, with actives kept by preference. Where a structure was tested more than once in an assay, its records may differ in their call.

Experiment: A quantitative high throughput screen for small molecules that induce DNA re-replication in SW480 colon adenocarcinoma cells. Also: nearly all actives have a fitted effect of over 55% in size.
Details: Hoechst DNA content imaging, 48 h; series mostly up to 46.1 µM
Source text: H Molecular Libraries Probe Production Network [MLPCN] NIH Chemical Genomics Center [NCGC] MLPCN Grant: Fast Track K99 CA136555 Assay Provider: Melvin DePamphilis, NICHD, NIH Assay Overview Eukaryotic cells normally restrict genome duplication to once per cell division. When this process is aberrant, DNA re-replication occurs when cells reinitiate DNA replication before the first round of replication is complete. DNA re-replication induces the DNA damage response, arrests cell proliferation, and triggers apoptosis. The cell cycle components cyclin A, Cdt-1, Cdc6 and geminin are critical regulators of this process and their misregulation results in DNA re-replication in normal and cancer cells. To identify compounds that induce re-replication in normal cells, an image-based assay was used to measure DNA content of nuclei, as detected by the fluorescent DNA binding dye, Hoechst. Cell nuclei were imaged by a fluorescence scanning plate imager and compounds that induce DNA re-replication were identified by the increase of nuclei with elevated fluorescence intensity
For screening, 250 cells in 5 uL/well were dispensed into black clear 1536-well plates (Aurora) using a solenoid-based dispenser. Following transfer of 23 nL compound or DMSO vehicle by a pin tool, the plates were incubated 48 hr at 37 C and 5% CO2. After addition of 1 uL/well Hoescht stain, the plates were incubated 40 min at 37 C, 5% CO2 and total intensity of fluorescent objects (nuclei) were enumerated by an Acumen Explorer Ex3 (TTP LabTech) fluorescence scanning plate imager (405 nm excitation, 500-530 nm emission). Keywords: NIH Roadmap, MLPCN, MLI, MLSMR, qHTS, NCGC, DNA replication, cancer
Potency is read from the fitted curve at half-maximal effect.

| Structure (SMILES) | Potency | re-replication activation |
| --- | --- | --- |
| Cc1cc(C)c(C#N)c(N2CCC(C(N)=O)CC2)n1 | inactive |  |
| Cn1c(N)cc(=O)n(C)c1=S | inactive |  |
| COc1ccc(S(=O)(=O)N(C)C[C@H]2Oc3ccc(NS(=O)(=O)c4cccs4)cc3CC(=O)N([C@H](C)CO)C[C@H]2C)cc1 |  | -2.46% [at 9.22 µM] (inactive) |
| CN(C)C(=O)CCc1ccc2c3c([nH]c2c1)[C@]1(CCC2CCCC2)[C@@H](C(=O)N2CCOCC2)C[C@H](CC(=O)NCc2ccco2)C(=O)N1CC3 |  | 19.7% [at 9.22 µM] (inactive) |
| NC1=NOC(=O)C1C1CCCCC1 (stereo not given) | inactive |  |
| Nn1c(SCC(=O)Nc2ccc3c(c2)CCC3)nnc1C1CC1 | inactive |  |
| CCCn1c(=NC(C)=O)c(C(=O)OCC)cc2c(=O)n3ccccc3nc21 | inactive |  |
| Cc1nc(SCc2ccc(F)cc2)c([N+](=O)[O-])[nH]1 | inactive |  |
| COc1ccc(/C=C(\C#N)c2c[nH]c3ccccc23)cc1 | 18.4 µM (active) |  |
| CSCCC(NC(=O)COc1ccccc1)C(=O)N1CCN(c2cccc(C(F)(F)F)c2)CC1 (stereo not given) | inactive |  |
| Cc1ccc(NC(=O)c2csc3c2CCCC3)cc1 | inactive |  |
| CCCC(=O)C1CCN(Cc2ccccc2)CC1 | inactive |  |
| O=C(Nc1ccc(Cl)cc1)C1c2cccc[n+]2CC(=O)N1Cc1ccc2c(c1)OCO2 (stereo not given) | 23.1 µM (active) |  |
| C=CC[C@H](CC(=O)OC(C)(C)C)C(=O)OC[C@H]1CCCN1C(=O)[C@H](CC=C)CC(=O)N(CCO)Cc1ccccc1 | inactive |  |
| CCc1nc(C)cn1S(=O)(=O)c1cc(OC)c(C)cc1C | inactive |  |
| CC(C)c1cc(N=O)cc(C(C)C)c1O | inactive |  |
| O=S1(=O)CCOC[C@H](Cc2ccccc2)N1Cc1ccccc1Br | inactive |  |
| CC1=CC(=NNS(=O)(=O)c2ccc([N+](=O)[O-])cc2)CC(C)(C)C1 | inactive |  |
| Cc1nnnn1/C(=C\c1ccccc1)C(=O)OCC(=O)N1CC2(C)CC1CC(C)(C)C2 (stereo not given) | 18.4 µM (active) |  |
| CN(C)C(=O)CCc1ccc2c3c([nH]c2c1)[C@]1(CCc2ccccc2)[C@@H](C(=O)N2CCCCC2)C[C@H](CC(=O)NCCC2=CCCCC2)C(=O)N1CC3 | inactive |  |
| COc1ccc(-c2csc(NC3OC(=O)c4ccccc43)n2)cc1 (stereo not given) | inactive |  |
| C=CCCC(=O)N1C[C@H]2CON(C)[C@H]2C[C@H]1c1cccc(Nc2ccccc2)c1 |  | -6.4% [at 9.22 µM] (inactive) |
| CC[C@@]1(C(=O)OC)N[C@H](CN(C)C(C)=O)[C@@H]2C(=O)N(C)C(=O)[C@@H]21 | inactive |  |
| CNC(=S)NNC(=O)c1sccc1OCc1ccccc1 | inactive |  |

| Structure (SMILES) | Potency | re-replication activation |
| --- | --- | --- |
| CCN(C(=O)COC(=O)c1ccccc1O)c1cccc2ccccc12 | inactive |  |
| Fc1ccc(N2N=C(c3cccs3)CC2c2ccco2)c(F)c1 (stereo not given) | 23.1 µM (active) |  |
| O=C(O)c1ccc(Cn2cnc3c(=S)nc[nH]c32)cc1 | inactive |  |
| CCCN(CC(=O)Nc1ccccc1C)C(=O)c1ccc(OCC(=O)N2CCOCC2)c(OCC)c1 | inactive |  |
| O=C(C(=O)N1CCc2ccccc2C1)c1c[nH]c2ccccc12 | 4.11 µM (active) |  |
| Cc1cc(C)c([N+](=O)[O-])cc1-c1ccc(/C=N/NC(=O)c2nonc2N)o1 | inactive |  |
| Cc1ccc(S(=O)(=O)n2oc(=O)c(C3CCCCC3)c2N)cc1 | inactive |  |
| Cc1cc(NC(=O)COC(=O)/C=C/c2ccc(C)o2)no1 | inactive |  |
| Cc1ccc(N(C(=O)c2snc(C(N)=O)c2N)C(C(=O)NCC2CCCO2)c2c[nH]c3ccccc23)cc1 (stereo not given) | inactive |  |
| Cc1ccc(C2=Nc3c(ccc4ccccc34)C(c3ccncc3)=NN2)cc1 | 18.4 µM (active) |  |
| C=CCn1c(SCC(=O)NCCCO)nc2sc3c(c2c1=O)CCC3 | inactive |  |
| O=C(/C=C/c1cccc(C(F)(F)F)c1)N1CCN(c2ccccn2)CC1 | 4.61 µM (active) |  |
| Cc1c(C)n(Cc2ccc(Cl)cc2)c2ccc(C(=O)NCCCN3CCOCC3)cc12 | 20.6 µM (active) |  |
| CCOC(=O)CSC1=C(C#N)C(c2sccc2C)CC(=O)N1 (stereo not given) | 5.01 µM (active) |  |
| CC1CCCCC12NC(=O)N(CC(=O)N1CCN(c3ccccc3)CC1)C2=O (stereo not given) | inactive |  |
| COc1ccc(C(=O)COC(=O)c2c(C)noc2C)cc1Cl | inactive |  |
| C=CC[C@H](CC(=O)N(CCO)Cc1ccccc1)C(=O)N[C@@H](COC(=O)[C@@H](CC=C)Cc1ccc(F)cc1)Cc1ccccc1 | inactive |  |
| CC1CC(C)CN(CC(=O)N2c3ccccc3CCc3ccccc32)C1 (stereo not given) | inactive |  |
| CN(C(=O)COC(=O)Cc1ccccc1[N+](=O)[O-])C1CCS(=O)(=O)C1 (stereo not given) | inactive |  |
| CC(C)n1cnc2c(NCc3ccccc3)cc(OCC3CCN(C)CC3)cc21 | inactive |  |
| Cc1nn(C)cc1/C=N/NC(=O)c1sc2ccccc2c1Cl | inactive |  |
| O=C(CNC(=O)c1cc(S(=O)(=O)N2CCOCC2)ccc1N1CCCC1)Nc1ccc(F)c(F)c1 | inactive |  |
| Nc1cc2c(cc1Br)-c1ccc(F)cc1C2=O | inactive |  |
| COCC(C)n1c(SCC(=O)NC2CCCCC2C)nc2ccccc2c1=O (stereo not given) | inactive |  |

| Structure (SMILES) | Potency | re-replication activation |
| --- | --- | --- |
| C/C(=N/OC(=O)c1c(-c2c(F)cccc2Cl)noc1C)c1cnccn1 | inactive |  |
| O=C(N/N=C\c1cc2c(cc1Cl)OCO2)c1ccc(Br)s1 | 7.31 µM (active) |  |
| CC(=O)Nc1ccc(NC(=O)COc2ncnc3ccccc23)cc1 | inactive |  |
| O=C(COC(=O)c1ccc(Br)o1)NC12CC3CC(CC(C3)C1)C2 | inactive |  |
| CCCCNCCS(=O)(=O)NCc1ccccc1 | inactive |  |
| COc1ccc2[nH]cc(/C=C(/C#N)S(=O)(=O)c3ccccc3)c2c1 | inactive |  |
| Oc1c(Cl)cc(Cl)c(Cl)c1Cc1c(O)c(Cl)cc(Cl)c1Cl | inactive and 16.4 µM (active) |  |
| Oc1ccc(/C=N/NC2=NCCCCC2)c(O)c1 | inactive |  |
| CCn1c(C(O)c2cc(OC)ccc2OC)nc2ccccc21 (stereo not given) | inactive |  |
| COc1ccccc1NS(=O)(=O)c1ccc(C)c(C(=O)NNC(=O)c2csc(N3CCOCC3)n2)c1 | inactive |  |
| Cc1ccc(OCCNC(=O)c2cccc(S(=O)(=O)N3CCN(Cc4ccccc4)CC3)c2)cc1 | inactive |  |
| CCNC(=O)c1ccc(OCC(=O)Nc2ccc(F)cc2)c(OC)c1 | inactive |  |
| CCS(=O)(=O)Nc1ccc(C2=NN(S(=O)(=O)c3ccc(F)cc3)C(c3ccco3)C2)cc1 (stereo not given) | inactive |  |
| CC/C(=C(/c1ccccc1)c1ccc(OCC[N+](C)(C)C)cc1)c1ccccc1 | inactive |  |
| CCOC(=O)c1cccc(NS(=O)(=O)c2c(C(=O)N3CCCCCC3)c(C)n(C)c2C)c1 | inactive |  |
| CCOC(=O)c1cnc2sccn2c1=O | 14.6 µM (active) |  |
| CN(C)S(=O)(=O)c1cccc(-c2nn(-c3ccccc3)cc2/C=C2\SC(=S)N(CC(=O)O)C2=O)c1 | 16.4 µM (active) |  |
| O=C(Nc1ccc2ccccc2c1[N+](=O)[O-])c1ccccc1 | inactive |  |
| O=C(CN1C(=O)NC2(CCOc3ccccc32)C1=O)Nc1cccc([N+](=O)[O-])c1 (stereo not given) | inactive |  |
| CCN(CC)S(=O)(=O)c1ccc(N2CCCC2)c(NC(=O)c2ccc([N+](=O)[O-])o2)c1 | 13 µM (active) |  |
| COc1ccc(Cn2c(=S)[nH]c3cc(C(=O)NCCCN4CCOCC4)ccc3c2=O)cc1 | inactive |  |
| O=C(NCCCn1ccnc1)c1cc(-c2ccccc2)on1 | 7.31 µM (active) |  |
| O=C(COC(=O)c1cccc(Cl)c1)NC(=O)NCc1ccccc1 | inactive |  |
| Cc1c(CC(=O)NCCCCCC(=O)O)c(=O)oc2cc3occ(-c4ccccc4)c3cc12 | inactive |  |

| Structure (SMILES) | Potency | re-replication activation |
| --- | --- | --- |
| CN1CCN(CCCNC(=O)c2ccc(/C=C3\Oc4ccccc4N(Cc4ccc(Cl)cc4)C3=O)cc2)CC1 | inactive |  |
| COc1cc(C(=O)NC2CCN(Cc3ccccc3)CC2)cc(Cl)c1OC(C)C | 18.4 µM (active) |  |
| O=C(CN1C(=O)c2ccc([N+](=O)[O-])cc2C1=O)Nc1nnc(C2CC2)s1 | inactive |  |
| O=C(NNC(=O)c1ccc(Cl)nc1)c1ccc(Br)cc1 | inactive |  |
| COc1cc(C(=O)OCc2cc(=O)n3ccsc3n2)ccc1OC(C)C | inactive |  |
| CN(C)c1nc(NN)nc(Nc2ccc(F)cc2)n1 | inactive |  |
| COc1ccccc1N(CC(=O)N/N=C(\C)c1ccccc1O)S(=O)(=O)c1ccc(C)cc1 | 4.11 µM (active) |  |
| CCC(C)C1(C2CCCC2)NC(=O)NC1=O (stereo not given) | inactive |  |
| CCNc1nc(NCC)nc(N/N=C/c2ccc(O)c(OC)c2)n1 | inactive |  |
| CCOC(=O)C1CCCN(C(=O)C2CCN(S(=O)(=O)c3ccc(Cl)c(C(F)(F)F)c3)CC2)C1 (stereo not given) | inactive |  |
| CCOc1ccc(C(=O)Nc2cc(OC)ccc2OC)cc1 | inactive |  |
| Cc1cccc(CSc2nnc(NC(=O)CSc3nnc(C)s3)s2)c1 | inactive |  |
| CC(CN1CCOCC1)c1ccccc1 (stereo not given) | inactive |  |
| Cc1ccc(C2=N/C(=C\c3ccc(OS(=O)(=O)c4ccc(C)cc4)cc3)C(=O)O2)cc1 | inactive |  |
| Cc1nnc2n1N=C(c1ccccc1)CS2 | inactive |  |
| COc1ccc(/C=N/NC(=O)C(C)N(c2ccc(OC)cc2)S(C)(=O)=O)cc1 (stereo not given) | 18.4 µM (active) |  |
| O=C(Nc1cccc(S(=O)(=O)N2CCOCC2)c1)C12CC3CC(CC(C3)C1)C2 | inactive |  |
| Cc1ccc(CCNC(=O)c2ccc3nc4ccccc4c(=O)n3c2)cc1 | inactive |  |
| COc1cc(/C=C/CNC[C@H]2O[C@@H](n3cnc(C(N)=O)n3)[C@H](O)[C@@H]2O)ccc1O | inactive |  |
| CCN(CC)CCCC(C)n1c2nc(=O)[nH]c(=O)c-2nc2cc(Cl)ccc21 (stereo not given) | 11.6 µM (active) |  |
| COC(=O)Cc1c(O)ccn(Cc2cccc(C(F)(F)F)c2)c1=O | inactive |  |
| CCCCCCSc1ccc([C@@H]2[C@H]3C(=O)N(CC)C(=O)[C@H]3[C@]3(C(=O)OC)CCCCN23)cc1 | inactive |  |
| COc1ccc(-c2nnc(SC(C)C(=O)NC3CC3)o2)cc1 (stereo not given) | inactive |  |
